Only some compounds are listed: those with a hit (about 7.3% of all), similar ones and a draw of the others.
FMDV antiviral = foot and mouth disease virus antiviral activity. Potency, µM (series often up to 57.9 µM), usual class: inhibitors. AID 1159524. FMDV antiviral cell-based qHTS. 410,000 tested, 1.2% active; calls by dose curve; tested in HEK293T cells; note: read-out not given here; nearly all actives have a fitted effect of over 45% in size
Vaccinia Venus = inhibitors of vaccinia virus (Venus reporter). 330,000 tested, 0.46% active. Potency, µM (highest dose often 36.5 µM), actives largely listed as inhibitors. AID 720580. Vaccinia virus Venus reporter expression, fluorescence; calls by dose curve; tested in A549 cells; note: nearly all actives have a fitted effect of over 30% in size
Vaccinia mCherry = inhibitors of vaccinia virus infection (mCherry reporter signal). Potency, µM (top dose mostly 36.5 µM), actives largely listed as inhibitors. Vaccinia virus mCherry reporter infection, fluorescence. 310,000 tested, 0.63% active; calls by dose curve; tested in A549 cells; note: nearly all actives have a fitted effect of over 35% in size
HCV inh = blocks hepatitis C virus. 340,000 tested, 3.4% active. Huh7.5.1 HCVcc-Cre infection, luciferase reporter, 44 h. Potency, µM (doses to about 41.8 µM), hits mostly inhibitors; active = well fitted inhibition curve with a large enough effect; inconclusive = small, poorly fitted or top-dose-only effect, or another doubt; inactive = no such curve, though single readings can be large or run the other way
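A cell-based infection assay in which seeded cells (1,000 per well) receive test compound after 4 h, are inoculated with HCVcc-Cre at approximately 0.5 moi, and are incubated 44 h before luminescence detection.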
HCMV antiviral = inhibitors of human cytomegalovirus; HFF cells, HCMV-luciferase reporter, 72 h; stronger effect = lower value; activity change, negative = inhibition, % at 57.5 µM; 410,000 tested, 4.5% active; in the data active = activity change below about -60%; inconclusive = no clear call, values can overlap the other calls; inactive = above about -39%
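Cell-based, HFFs, 1000 cells/well, 16 h 37C; cpds in DMSO + HCMV-luc, MOI 1 PFU/cell; 72 h 37C; OneGlo luminescence after 5 min RT; norm. to buffer vs Salinomycin 10uM.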
Each line names hits and unclear results; the compound was inactive in the other large screens; ! = not active in a repeat.

CC(=O)N1CCc2cc(S(=O)(=O)Nc3cccc(C(F)(F)F)c3)ccc21	Vaccinia Venus inconclusive, Vaccinia mCherry inconclusive, HCV inh 13µM, HCMV antiviral inconclusive
C/C(=N\NC(=S)NC1CCCCC1)c1c(F)cccc1F	HCV inh inconclusive, HCMV antiviral -79
Cc1oc(-c2ccc(Cl)cc2)nc1CS(=O)CC(=O)N1CCN(c2cccc(C(F)(F)F)c2)CC1 (configuration not stated)	FMDV antiviral 32µM, Vaccinia mCherry inconclusive, HCMV antiviral inconclusive (no result: HCV inh)
Cc1cc(C)n(CCC(=O)N/N=C/c2c(O)ccc3ccccc23)n1	HCV inh inconclusive, HCMV antiviral -83 (no result: Vaccinia Venus, Vaccinia mCherry)
CCCS(=O)(=O)NC(=O)C1(C)CCN(C(=O)c2cccnc2Oc2ccccc2)C1 (configuration not stated)	none (no result: HCV inh)
O=C(Nc1ccccc1)N1CC2(CCN(S(=O)(=O)c3ccccc3)CC2)C1	none (no result: Vaccinia Venus, Vaccinia mCherry, HCV inh, HCMV antiviral)
CC(C)(O)c1cc2ccc(C#Cc3ccsc3)cc2c(=O)o1	HCV inh inconclusive
O=c1c2ccccc2nc2n1C(CSc1ccccc1)CS2 (configuration not stated)	none
COC(=O)C(Cc1c[nH]c2ccccc12)NC(=O)c1cccc(S(=O)(=O)N2CCCCC2)c1 (configuration not stated)	none (no result: Vaccinia Venus, Vaccinia mCherry)
O=C(c1ccccn1)N(Cc1cccs1)C1(C(=O)NC2CCCCC2)CCCCC1	HCV inh 11.2µM
CCS(=O)(=O)c1ncc(Cl)c(C(=O)NCc2ccccc2)n1	FMDV antiviral inconclusive, HCMV antiviral -100 (no result: HCV inh)
COc1ccc(CCNc2cc(C)nc3c(-c4ccccc4)cnn23)cc1OC	HCV inh inconclusive, HCMV antiviral -68
CCCN(CCC)CCNC(=O)C1CCCN(S(=O)(=O)c2cccc3nsnc23)C1 (configuration not stated)	none (no result: HCV inh)
CCN(CC(=O)Nc1cc(Cl)ccc1C)C(=O)C1CCN(c2ncnc3sc(C)c(C)c23)CC1	FMDV antiviral 18µM, Vaccinia Venus inconclusive, Vaccinia mCherry 11µM (no result: HCV inh)
CC1=CC(C)(C)N(S(=O)(=O)c2ccc(C)cc2)c2ccc(C)cc21	Vaccinia Venus inconclusive, HCMV antiviral -74 (no result: FMDV antiviral)
Fc1ccc(CNC2CCN(Cc3ccccc3)CC2)cc1	HCV inh inconclusive (no result: Vaccinia Venus, Vaccinia mCherry)
COc1ccc2oc(C(=O)c3ccccc3)c(N)c2c1	none (no result: Vaccinia Venus, Vaccinia mCherry)
Cc1ccc2nc(-c3ccc(NC(=S)NCC(C)(C)CN(C)C)cc3)sc2c1	HCV inh 2.24µM (no result: Vaccinia Venus, Vaccinia mCherry)
O=S(=O)(c1ccccc1)N1CCN(C2CCN(Cc3ccccc3)CC2)CC1	HCV inh inconclusive (no result: Vaccinia mCherry)
CC(=O)Nc1ccc(S(=O)(=O)/N=C2\C(=O)c3ccccc3C([O-])=C2n2cc[n+](-c3ccccn3)c2)cc1	HCMV antiviral inconclusive (no result: Vaccinia Venus, Vaccinia mCherry)
CSCC[C@H](N)C(=O)N1CCC(C(=O)N[C@H](C(=O)NCc2ccccc2F)C(C)C)CC1	none
Cc1ccc(CNC(=O)CSc2nc3n[nH]c(C)c3c(=N)n2-c2ccccc2Cl)cc1	none (no result: HCV inh)
C/C(=N\NC(=S)NC1CCCCC1)c1cccs1	HCV inh inconclusive
CC(C)N(Cc1nc(-c2ccc(Cl)cc2)no1)C(=O)c1cccs1	HCV inh inconclusive, HCMV antiviral -60.3 (no result: Vaccinia Venus, Vaccinia mCherry)
COc1ccc(-n2c(C)cc(C(=O)Cn3nnc4ccccc4c3=O)c2C)cc1	HCV inh inconclusive, HCMV antiviral inconclusive
CCn1nc(C)c(/C=C/C(=O)Nc2ccc(C)cc2C)c1C	HCMV antiviral -73
COc1ccc(NC(=O)c2nc(S(=O)(=O)Cc3ccc(C)cc3)ncc2Cl)cc1	FMDV antiviral inconclusive, Vaccinia Venus inconclusive, Vaccinia mCherry inconclusive, HCMV antiviral -97.4 (no result: HCV inh)
c1cn(-c2ncnc3sc4c(c23)CCCC4)cn1	Vaccinia Venus inconclusive, HCMV antiviral -70 (no result: Vaccinia mCherry)
Cc1ccc(-c2nnc(Nc3ccc4c(c3)OCO4)c3ccccc23)cc1S(=O)(=O)NCCO	FMDV antiviral inconclusive, Vaccinia Venus inconclusive, Vaccinia mCherry inconclusive, HCMV antiviral -93.8
COc1cccc(-c2nc(CS(=O)(=O)CC(=O)Nc3ccc(F)cc3F)c(C)o2)c1	FMDV antiviral inconclusive, HCV inh 11µM
CCc1nc2ccc(C(=O)Nc3cccc(OCC(=O)N(C)C)c3)cn2c1N(C)Cc1ccc(OC)cc1	FMDV antiviral inconclusive (no result: HCV inh)
CCOCCCNC(=O)/C(C#N)=C/c1cc(OC)c(O)c([N+](=O)[O-])c1	none
COC(=O)N1CCC2(CCN(C(=O)NC(C)C)CC2)CC1	none (no result: Vaccinia Venus, Vaccinia mCherry, HCV inh, HCMV antiviral)
CCN(CC)CCNc1ccc(CO)c2oc3cc(Cl)ccc3c(=O)c12	Vaccinia Venus inconclusive, Vaccinia mCherry inconclusive (no result: HCV inh)
O=C(Nc1ccc(-c2nc3ccccc3o2)c(O)c1)c1cc(-n2cnnc2)ccc1Cl	FMDV antiviral 13µM, HCV inh 11µM, HCMV antiviral -95 (no result: Vaccinia Venus, Vaccinia mCherry)
COc1ccc(C(=O)COc2nc(C)cc(C)c2C#N)cc1	HCV inh inconclusive, HCMV antiviral -63.6 (no result: Vaccinia Venus, Vaccinia mCherry)
CCCn1c(Sc2nnnn2-c2ccccc2)n[nH]c1=O	HCMV antiviral -105.9 (no result: Vaccinia Venus, Vaccinia mCherry)
CNC(=O)c1ccc2nc(-c3cccc(C)c3)c(-c3cccc(C)c3)nc2c1	none (no result: FMDV antiviral, HCV inh, HCMV antiviral)
COc1ccc(S(=O)(=O)N2CCCCCC2)cc1NC(=O)CCCOc1ccccc1	HCV inh 13µM (no result: Vaccinia Venus, Vaccinia mCherry)
CN(CC(=O)Nc1ccc(C#N)cc1)Cc1ccc(Cl)cc1	none (no result: FMDV antiviral)
COc1ccc(NC(=O)COc2cccc3c2OC(C)(C)C3)c(OC)c1	HCV inh inconclusive
COc1ccc(-c2csc(=Nc3ccccc3)n2CCO)cc1	FMDV antiviral 25µM, HCV inh 13µM!, HCMV antiviral -62
CCN(CC(=O)Nc1ccc(OC)cc1)CC(=O)Nc1sc2c(c1C(=O)OC)CCCC2	HCV inh 7.9µM, HCMV antiviral inconclusive (no result: Vaccinia Venus, Vaccinia mCherry)
CC1=C(C(=O)Nc2ccccc2C)C(c2ccncc2)n2nc(SCc3ccccc3Cl)nc2N1 (configuration not stated)	none (no result: HCV inh)
O=C(CN1CCN(Cc2ccccc2)CC1)NNC(=O)c1ccccc1	none (no result: Vaccinia Venus, Vaccinia mCherry)
O=S(=O)(c1ccc(O)cc1)c1ccc(O)cc1	none (no result: Vaccinia Venus, Vaccinia mCherry)
COc1ccc(CN(C)C[C@@H]2OCCCC[C@H](C)Oc3ccc(NC(=O)Cc4ccccc4)cc3C(=O)N([C@@H](C)CO)C[C@@H]2C)cc1	none (no result: HCV inh)
Nc1nc(Nc2ccccc2)nc2ccccc12	none
COc1cccc(-c2nc(NCC3CCCO3)c3ccccc3n2)c1O (configuration not stated)	FMDV antiviral 17.8µM, Vaccinia Venus inconclusive, Vaccinia mCherry inconclusive, HCV inh inconclusive
